In ChEMBL document CHEMBL1961873, “Compounds: GSK PKIS; Assays: Nanosyn kinase panel” (2012):

Key:
[1] = target: Serine/threonine-protein kinase MARK2 (Homo sapiens) (UniProt Q7KZI7); conditions: at 1 µM
[2] = target: PAS domain-containing serine/threonine-protein kinase (Homo sapiens) (UniProt Q96RG2); conditions: at 0.1 µM
[3] = target: PAS domain-containing serine/threonine-protein kinase (Homo sapiens) (UniProt Q96RG2); conditions: at 1 µM
[4] = target: Phosphorylase b kinase gamma catalytic chain, skeletal muscle/heart isoform (Homo sapiens) (UniProt Q16816); conditions: at 0.1 µM
[5] = target: Phosphorylase b kinase gamma catalytic chain, skeletal muscle/heart isoform (Homo sapiens) (UniProt Q16816); conditions: at 1 µM
[6] = target: T1, Phosphorylase b kinase gamma catalytic chain, liver/testis isoform (Homo sapiens) (UniProt P15735); conditions: at 0.1 µM
T1 sequence (whole entry): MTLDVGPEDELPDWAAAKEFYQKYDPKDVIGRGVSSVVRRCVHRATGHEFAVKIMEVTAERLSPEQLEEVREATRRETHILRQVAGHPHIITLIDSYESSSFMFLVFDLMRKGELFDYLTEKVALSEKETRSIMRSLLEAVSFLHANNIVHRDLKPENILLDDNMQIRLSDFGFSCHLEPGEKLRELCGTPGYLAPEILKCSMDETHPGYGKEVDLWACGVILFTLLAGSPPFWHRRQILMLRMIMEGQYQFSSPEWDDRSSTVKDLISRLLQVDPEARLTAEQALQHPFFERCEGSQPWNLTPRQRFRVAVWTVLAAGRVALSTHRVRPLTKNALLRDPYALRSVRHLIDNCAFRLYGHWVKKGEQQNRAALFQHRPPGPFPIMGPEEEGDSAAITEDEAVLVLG

[7] = target: T1, Phosphorylase b kinase gamma catalytic chain, liver/testis isoform (Homo sapiens); conditions: at 1 µM
[8] = target: Serine/threonine-protein kinase pim-1 (Homo sapiens) (UniProt P11309); conditions: at 0.1 µM
[9] = target: Serine/threonine-protein kinase pim-1 (Homo sapiens) (UniProt P11309); conditions: at 1 µM
[10] = target: Serine/threonine-protein kinase pim-2 (Homo sapiens) (UniProt Q9P1W9); conditions: at 0.1 µM
[11] = target: Serine/threonine-protein kinase pim-2 (Homo sapiens) (UniProt Q9P1W9); conditions: at 1 µM
[12] = target: Serine/threonine-protein kinase pim-3 (Homo sapiens) (UniProt Q86V86); conditions: at 0.1 µM
[13] = target: Serine/threonine-protein kinase pim-3 (Homo sapiens) (UniProt Q86V86); conditions: at 1 µM
[14] = target: T2, MAP kinase-activated protein kinase 5 (Homo sapiens) (UniProt Q8IW41); conditions: at 0.1 µM
T2 sequence (whole entry): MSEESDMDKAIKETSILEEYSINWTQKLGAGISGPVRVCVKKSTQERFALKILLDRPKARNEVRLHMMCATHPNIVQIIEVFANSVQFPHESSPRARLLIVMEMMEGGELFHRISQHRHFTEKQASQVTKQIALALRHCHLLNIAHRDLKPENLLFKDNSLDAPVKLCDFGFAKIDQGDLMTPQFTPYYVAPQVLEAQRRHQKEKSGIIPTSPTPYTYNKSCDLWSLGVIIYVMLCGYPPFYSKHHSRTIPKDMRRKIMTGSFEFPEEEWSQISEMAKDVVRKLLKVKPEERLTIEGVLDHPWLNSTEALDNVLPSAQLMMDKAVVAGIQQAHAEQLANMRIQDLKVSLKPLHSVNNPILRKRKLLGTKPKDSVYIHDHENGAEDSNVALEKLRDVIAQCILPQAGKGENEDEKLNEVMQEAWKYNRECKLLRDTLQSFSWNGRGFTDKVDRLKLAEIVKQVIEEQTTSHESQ

[15] = target: T2, MAP kinase-activated protein kinase 5 (Homo sapiens); conditions: at 1 µM
[16] = target: Serine/threonine-protein kinase SIK1 (Homo sapiens) (UniProt P57059); conditions: at 0.1 µM
[17] = target: Serine/threonine-protein kinase SIK1 (Homo sapiens) (UniProt P57059); conditions: at 1 µM
[18] = target: Serine/threonine-protein kinase SIK2 (Homo sapiens) (UniProt Q9H0K1); conditions: at 0.1 µM
[19] = target: Serine/threonine-protein kinase SIK2 (Homo sapiens) (UniProt Q9H0K1); conditions: at 1 µM
[20] = target: T3, Serine/threonine-protein kinase TBK1 (Homo sapiens) (UniProt Q9UHD2); conditions: at 0.1 µM;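 note: values are the mean TBK1 inhibition, taken from the GSK PKIS screening data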
T3 sequence (whole entry): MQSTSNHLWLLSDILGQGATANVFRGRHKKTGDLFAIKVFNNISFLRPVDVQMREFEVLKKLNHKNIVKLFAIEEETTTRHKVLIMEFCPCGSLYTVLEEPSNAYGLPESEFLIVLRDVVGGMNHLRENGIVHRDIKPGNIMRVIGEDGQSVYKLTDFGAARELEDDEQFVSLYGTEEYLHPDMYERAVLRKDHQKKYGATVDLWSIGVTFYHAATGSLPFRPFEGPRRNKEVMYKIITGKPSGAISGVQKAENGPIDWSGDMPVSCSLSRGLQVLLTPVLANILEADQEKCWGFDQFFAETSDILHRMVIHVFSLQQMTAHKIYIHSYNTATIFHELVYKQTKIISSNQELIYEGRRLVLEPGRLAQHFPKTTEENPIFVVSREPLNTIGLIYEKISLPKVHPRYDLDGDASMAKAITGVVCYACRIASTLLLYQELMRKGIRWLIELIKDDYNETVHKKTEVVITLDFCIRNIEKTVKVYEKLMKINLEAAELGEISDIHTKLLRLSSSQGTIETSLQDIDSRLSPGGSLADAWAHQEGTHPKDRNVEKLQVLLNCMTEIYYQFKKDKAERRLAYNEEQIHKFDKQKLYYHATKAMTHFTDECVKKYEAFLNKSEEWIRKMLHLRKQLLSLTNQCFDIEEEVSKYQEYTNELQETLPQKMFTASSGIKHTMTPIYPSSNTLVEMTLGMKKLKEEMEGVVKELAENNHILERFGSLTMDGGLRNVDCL

Chain of Serine/threonine-protein kinase pim-1 (Homo sapiens) (P11309 whole entry, looked up): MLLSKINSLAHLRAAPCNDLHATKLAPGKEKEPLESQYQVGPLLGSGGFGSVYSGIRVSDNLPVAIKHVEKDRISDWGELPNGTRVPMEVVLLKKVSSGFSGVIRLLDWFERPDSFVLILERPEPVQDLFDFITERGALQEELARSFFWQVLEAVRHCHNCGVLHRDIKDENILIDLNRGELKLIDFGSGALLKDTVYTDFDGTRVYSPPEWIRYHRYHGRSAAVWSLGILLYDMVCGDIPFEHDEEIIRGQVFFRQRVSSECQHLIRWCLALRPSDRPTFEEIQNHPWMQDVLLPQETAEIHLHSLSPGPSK
Chain of PAS domain-containing serine/threonine-protein kinase (Homo sapiens) (Q96RG2 whole entry, the tested form may be a part, canonical isoform): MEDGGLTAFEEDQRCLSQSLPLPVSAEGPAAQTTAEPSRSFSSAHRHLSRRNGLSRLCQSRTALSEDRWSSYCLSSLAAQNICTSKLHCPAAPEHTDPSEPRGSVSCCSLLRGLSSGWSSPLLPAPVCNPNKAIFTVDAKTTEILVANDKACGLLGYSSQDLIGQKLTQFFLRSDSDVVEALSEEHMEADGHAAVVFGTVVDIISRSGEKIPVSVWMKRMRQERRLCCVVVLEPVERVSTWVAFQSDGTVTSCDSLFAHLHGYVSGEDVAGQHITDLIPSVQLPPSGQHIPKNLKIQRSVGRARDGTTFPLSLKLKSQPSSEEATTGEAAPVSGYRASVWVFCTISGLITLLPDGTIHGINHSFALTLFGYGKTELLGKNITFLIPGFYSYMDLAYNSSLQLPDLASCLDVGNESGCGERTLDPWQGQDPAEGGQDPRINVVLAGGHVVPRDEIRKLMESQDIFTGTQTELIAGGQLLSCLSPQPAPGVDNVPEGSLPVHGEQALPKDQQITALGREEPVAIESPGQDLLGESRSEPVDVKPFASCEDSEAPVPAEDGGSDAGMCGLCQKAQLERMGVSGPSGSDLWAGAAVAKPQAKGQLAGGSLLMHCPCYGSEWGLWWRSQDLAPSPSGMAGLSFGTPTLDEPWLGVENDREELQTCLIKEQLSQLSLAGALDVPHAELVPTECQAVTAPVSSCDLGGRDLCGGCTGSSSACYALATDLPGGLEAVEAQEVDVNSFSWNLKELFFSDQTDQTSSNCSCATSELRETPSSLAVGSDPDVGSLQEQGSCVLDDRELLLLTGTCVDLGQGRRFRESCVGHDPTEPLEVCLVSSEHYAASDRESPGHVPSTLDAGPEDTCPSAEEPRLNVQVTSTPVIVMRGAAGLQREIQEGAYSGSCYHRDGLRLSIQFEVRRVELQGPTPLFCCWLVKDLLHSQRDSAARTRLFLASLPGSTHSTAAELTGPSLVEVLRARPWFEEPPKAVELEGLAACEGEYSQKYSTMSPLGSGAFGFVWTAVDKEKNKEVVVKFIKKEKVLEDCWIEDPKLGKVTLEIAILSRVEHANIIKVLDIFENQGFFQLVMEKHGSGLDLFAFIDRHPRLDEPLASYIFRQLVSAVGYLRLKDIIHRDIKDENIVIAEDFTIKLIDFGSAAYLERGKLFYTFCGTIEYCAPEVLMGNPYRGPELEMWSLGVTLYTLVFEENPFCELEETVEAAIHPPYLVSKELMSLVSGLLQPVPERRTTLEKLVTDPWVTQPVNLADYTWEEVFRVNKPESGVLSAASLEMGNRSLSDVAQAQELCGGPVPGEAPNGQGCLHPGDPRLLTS
Chain of Phosphorylase b kinase gamma catalytic chain, skeletal muscle/heart isoform (Homo sapiens) (Q16816 whole entry, looked up, canonical isoform): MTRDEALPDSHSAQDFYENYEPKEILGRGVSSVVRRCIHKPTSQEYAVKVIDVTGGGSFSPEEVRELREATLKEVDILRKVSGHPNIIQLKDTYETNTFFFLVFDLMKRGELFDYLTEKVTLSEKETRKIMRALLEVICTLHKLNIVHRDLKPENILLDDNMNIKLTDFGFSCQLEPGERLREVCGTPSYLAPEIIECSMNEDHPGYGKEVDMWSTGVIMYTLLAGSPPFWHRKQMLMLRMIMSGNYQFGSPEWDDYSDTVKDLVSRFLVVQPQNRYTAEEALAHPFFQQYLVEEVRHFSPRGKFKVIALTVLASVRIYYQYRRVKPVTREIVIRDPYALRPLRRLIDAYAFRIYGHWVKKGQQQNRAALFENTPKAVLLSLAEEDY
Chain of Serine/threonine-protein kinase SIK2 (Homo sapiens) (Q9H0K1 whole entry, looked up): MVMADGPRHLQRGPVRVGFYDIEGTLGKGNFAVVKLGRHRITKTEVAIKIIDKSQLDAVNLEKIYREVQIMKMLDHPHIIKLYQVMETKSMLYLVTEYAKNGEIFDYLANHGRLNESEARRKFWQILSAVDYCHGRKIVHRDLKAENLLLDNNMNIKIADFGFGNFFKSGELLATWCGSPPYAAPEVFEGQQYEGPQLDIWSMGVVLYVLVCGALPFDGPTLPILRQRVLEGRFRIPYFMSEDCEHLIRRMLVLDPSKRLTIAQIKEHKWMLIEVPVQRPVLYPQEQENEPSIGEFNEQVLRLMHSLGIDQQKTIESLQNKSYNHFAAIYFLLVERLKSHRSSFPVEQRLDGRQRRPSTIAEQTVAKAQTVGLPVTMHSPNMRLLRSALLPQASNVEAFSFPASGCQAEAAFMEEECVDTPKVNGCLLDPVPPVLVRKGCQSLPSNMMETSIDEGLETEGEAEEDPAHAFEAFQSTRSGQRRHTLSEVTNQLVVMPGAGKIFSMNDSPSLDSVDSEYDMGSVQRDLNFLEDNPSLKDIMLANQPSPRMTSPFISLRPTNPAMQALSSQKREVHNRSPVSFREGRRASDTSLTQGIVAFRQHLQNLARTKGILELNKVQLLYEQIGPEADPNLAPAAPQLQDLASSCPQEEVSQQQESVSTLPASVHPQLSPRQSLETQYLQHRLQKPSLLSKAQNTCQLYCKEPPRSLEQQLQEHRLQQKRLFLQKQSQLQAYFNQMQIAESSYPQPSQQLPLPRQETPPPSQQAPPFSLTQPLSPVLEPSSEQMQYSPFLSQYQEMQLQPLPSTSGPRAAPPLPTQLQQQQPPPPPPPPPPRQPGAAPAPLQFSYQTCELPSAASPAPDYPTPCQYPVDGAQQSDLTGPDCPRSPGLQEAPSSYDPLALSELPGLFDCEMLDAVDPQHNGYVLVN
Chain of Serine/threonine-protein kinase MARK2 (Homo sapiens) (Q7KZI7 whole entry, the tested form may be a part): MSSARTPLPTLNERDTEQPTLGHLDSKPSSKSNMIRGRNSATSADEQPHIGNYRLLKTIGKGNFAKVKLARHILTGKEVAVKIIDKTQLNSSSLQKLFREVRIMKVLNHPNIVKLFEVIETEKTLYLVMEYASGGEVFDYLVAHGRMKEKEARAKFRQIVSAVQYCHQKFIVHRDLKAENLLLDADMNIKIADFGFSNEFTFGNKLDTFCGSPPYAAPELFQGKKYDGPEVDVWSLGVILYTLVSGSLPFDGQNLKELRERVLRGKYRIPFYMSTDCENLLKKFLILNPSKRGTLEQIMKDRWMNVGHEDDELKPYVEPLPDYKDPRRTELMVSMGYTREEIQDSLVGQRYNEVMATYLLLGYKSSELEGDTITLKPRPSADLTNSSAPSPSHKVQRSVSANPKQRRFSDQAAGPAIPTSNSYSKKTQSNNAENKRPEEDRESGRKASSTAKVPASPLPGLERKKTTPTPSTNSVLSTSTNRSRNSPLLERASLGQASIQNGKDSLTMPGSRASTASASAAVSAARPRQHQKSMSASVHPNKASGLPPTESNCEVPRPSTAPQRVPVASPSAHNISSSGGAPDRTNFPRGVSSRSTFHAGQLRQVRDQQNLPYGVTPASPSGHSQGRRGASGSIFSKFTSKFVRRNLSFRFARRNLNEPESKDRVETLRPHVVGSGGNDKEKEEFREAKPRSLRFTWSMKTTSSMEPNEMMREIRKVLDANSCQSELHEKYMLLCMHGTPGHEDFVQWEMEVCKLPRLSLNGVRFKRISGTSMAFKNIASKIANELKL
Chain of Serine/threonine-protein kinase SIK1 (Homo sapiens) (P57059 whole entry): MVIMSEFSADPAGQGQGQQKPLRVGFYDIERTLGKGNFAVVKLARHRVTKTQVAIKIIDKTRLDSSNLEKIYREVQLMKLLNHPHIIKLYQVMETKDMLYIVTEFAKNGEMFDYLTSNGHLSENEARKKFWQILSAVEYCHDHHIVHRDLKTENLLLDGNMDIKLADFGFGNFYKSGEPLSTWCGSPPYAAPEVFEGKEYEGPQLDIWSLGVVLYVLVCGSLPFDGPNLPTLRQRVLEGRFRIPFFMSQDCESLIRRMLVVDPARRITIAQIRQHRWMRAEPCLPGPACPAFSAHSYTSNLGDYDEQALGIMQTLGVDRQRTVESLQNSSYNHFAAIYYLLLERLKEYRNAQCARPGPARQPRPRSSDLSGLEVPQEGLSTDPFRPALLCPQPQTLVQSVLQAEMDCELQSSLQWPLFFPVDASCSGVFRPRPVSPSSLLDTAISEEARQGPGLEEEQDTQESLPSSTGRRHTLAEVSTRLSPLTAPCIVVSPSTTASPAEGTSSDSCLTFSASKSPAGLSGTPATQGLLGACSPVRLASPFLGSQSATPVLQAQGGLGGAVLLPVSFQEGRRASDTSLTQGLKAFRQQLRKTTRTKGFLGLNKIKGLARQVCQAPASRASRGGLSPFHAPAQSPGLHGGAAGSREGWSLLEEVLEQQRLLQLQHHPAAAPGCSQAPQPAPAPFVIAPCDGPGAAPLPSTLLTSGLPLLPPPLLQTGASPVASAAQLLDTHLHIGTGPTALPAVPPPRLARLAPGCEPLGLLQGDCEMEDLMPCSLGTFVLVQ

| Compound | inhibition [1] [%] | inhibition [2] [%] | inhibition [3] [%] | inhibition [4] [%] | inhibition [5] [%] | inhibition [6] [%] | inhibition [7] [%] | inhibition [8] [%] | inhibition [9] [%] | inhibition [10] [%] | inhibition [11] [%] | inhibition [12] [%] | inhibition [13] [%] | inhibition [14] [%] | inhibition [15] [%] | inhibition [16] [%] | inhibition [17] [%] | inhibition [18] [%] | inhibition [19] [%] | inhibition [20] [%] |
| --- | --- | --- | --- | --- | --- | --- | --- | --- | --- | --- | --- | --- | --- | --- | --- | --- | --- | --- | --- | --- |
| COC(=O)Nc1nc2ccc(S(=O)(=O)c3ccc(NC(=O)Nc4cc(C(F)(F)F)ccc4F)cc3)cc2[nH]1 | 1.75 | 0.31 | -0.77 | 1.75 | 1.03 | 2.73 | 0.31 | 0.78 | 1.71 | -0.06 | 0.73 | -0.65 | -1.2 | 0.38 | -0.4 | 2.55 | 3.12 | 0.97 | 0.1 | 2.66 |
| COC(=O)c1sc(-n2cnc3cc(OC)c(OC)cc32)cc1OCc1ccccc1C(F)(F)F | 2.26 | -1.52 | -2.77 | 4.45 | 5.4 | 4.03 | 0.9 | 0.49 | 1 | 0.49 | -0.34 | -1.72 | -2.84 | 2.02 | -0.15 | 6.13 | 24.6 | 5.85 | 15.2 | 3.44 |
| CCCN1CCC(c2ccc(Nc3nc(Nc4cc(F)ccc4C(N)=O)c4cc[nH]c4n3)c(OC)c2)CC1 | 41 | 0.01 | 20.7 | 51.3 | 80.7 | 25.7 | 71.7 | 7.64 | 45.3 | 1.98 | 13.3 | 8.07 | 49.4 | 6.44 | 40.9 | 10.1 | 14.7 | 10.9 | 11.7 | 0.75 |
| COc1ccc2c(-c3ccnc(Nc4cccc(OC(F)(F)F)c4)n3)cnn2n1 | 2.62 | -0.05 | 0.2 | 2.28 | 8.92 | 6.32 | 8.34 | 1.24 | 0.36 | -0.29 | 0.02 | 0.74 | 1.07 | 1.98 | 3.27 | 7.04 | 12.8 | 9.16 | 12.1 | 7.22 |
| CNC(=O)c1cc(-c2ccc(F)cc2)cc(-c2ccc(S(=O)(=O)N3CCCC3)cc2)c1N | 1.52 | 0.47 | -0.16 | 2.9 | 4.24 | 3.8 | 3.18 | 0.06 | 0.44 | -0.39 | 0.43 | -1.52 | -0.11 | 0.53 | 0.97 | 6.18 | 6.6 | 3.18 | 5.07 | 0.38 |
| COc1ccc(-c2cc(-c3c[nH]nc3-c3ccccn3)ccn2)cc1 | 1.63 | 1.23 | 0.75 | 2.63 | 6.04 | 6.55 | 8.39 | -0.05 | 0.03 | 0.36 | 1.29 | 0.79 | 1.9 | 2.14 | 4.32 | 11.2 | 7.23 | 3.82 | 11.3 | 4.48 |
| FC(F)(F)c1cccc(-c2nn3ncccc3c2-c2ccnc(Nc3ccc4c(c3)OCCO4)n2)c1 | 1.86 | 0.04 | -1.92 | -0.01 | 2.06 | 1.75 | 0.4 | 0.41 | 0.7 | -0.06 | 0.66 | -1.58 | -2.3 | 0.49 | -0.29 | 3.06 | 6.62 | 3.42 | 6.02 | 0.3 |
| Nc1nc(-c2cccc(Cl)c2)c(-c2ccc3ncccc3n2)s1 | -0.63 | 0.04 | 1.47 | 6.45 | 11.3 | 5.42 | 10.1 | 1.14 | 3.59 | -0.44 | 0.44 | 1.25 | 4.87 | 2.21 | 4.45 | 3.24 | 9.29 | 4.96 | 14.6 | 3.03 |
| CCn1c(-c2nonc2N)nc2c(C#CC(C)(C)O)nc(OC[C@H](N)c3ccccc3)cc21 | 18.1 | -0.65 | 8.04 | 2.23 | -1.37 | 2.76 | 5.27 | 1.54 | 3.63 | 0.71 | 3.44 | 0.83 | 4.27 | 0.68 | 1.6 | 3.53 | 7.29 | 1.31 | -1.51 | 3.75 |
| COc1cc(N2CCN(C(C)C)CC2)ccc1Nc1nc(Nc2ccc(F)cc2C(N)=O)c2cc[nH]c2n1 | 39.3 | -0.71 | 2.69 | 58.2 | 78.1 | 19.1 | 64.7 | 3.27 | 25.3 | -0.44 | 1.98 | 1.69 | 19.9 | 1.95 | 16 | 7.46 | 14.3 | 3.18 | 8.56 | 3.02 |
| CN1CCC(n2cnc(-c3ccc(F)cc3)c2-c2ccnc(N)n2)CC1 | -0.63 | -0.52 | 1.84 | 1.61 | 5.65 | 2.82 | 2.94 | 2.59 | 19.3 | 0.18 | 6.09 | 2.48 | 21.3 | 1 | 1.6 | 2.58 | 7.47 | 7.38 | 21.9 | -1.27 |
| CN1CCC(n2cnc(-c3ccc(F)cc3)c2-c2ccnc(Nc3ccccc3)n2)CC1 | -0.33 | -0.38 | 2.19 | 3.44 | 4.79 | 3.49 | 2.68 | 0.38 | 2.62 | -0.56 | 0.35 | 1.06 | 5.66 | 1.06 | 1.42 | 3.13 | 4.66 | 7.17 | 22.9 | 0.4 |
| CS(=O)(=O)CCNCc1coc(-c2ccc3ncnc(Nc4ccc(OCc5ccccc5)cc4)c3c2)c1 | 2.39 | 0.45 | 0.89 | 2.33 | 6.25 | 3.94 | 3.59 | 1.45 | 1.25 | -0.56 | 0.48 | 1.2 | 3.43 | 1.41 | 1.21 | 1.7 | 8.27 | -0.18 | 5.7 | 2.64 |
